Compound activity (PubChem)
Rows were chosen to be rich in hits. Some 0.93% of all compounds tested hit in one or more screens of this group.
AGP1 TOR yeast = modulators of AGP1-GFP expression in yeast TOR pathway, primary screen, cell-based, multiplex flow cytometry, S. cerevisiae, MLPCN library; 3 h; GFP as percent of DMSO wells; GFP response vs DMSO, % at 10 µM; actives 0.02% (n = 320,000); AID 2066, 2009;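 active = GFP response relative to DMSO above a set limit, near screen average plus 3 SD, cut at about 150% in these data; inconclusive = fewer than 70 cells counted for the yeast strain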;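 note: median GFP channel fluorescence of the gated AGP1 strain per well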
CIT2-GFP yeast = modulators of CIT2-GFP expression in yeast, primary screen, S. cerevisiae, GFP fusion, multiplex flow cytometry, MLPCN library | AID 2029, 2009 | actives 0.065% (n = 320,000) | S. cerevisiae CIT2-GFP strain, 3 h; 100 means same as DMSO wells | GFP response vs DMSO, % at 10 µM;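 active = GFP response relative to DMSO above a set limit, near the screen mean plus 3 SD, cut at about 150% in these data; inconclusive = Fewer than 70 cells measured for a yeast strain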;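 note: ratio of well median GFP fluorescence to mean of DMSO wells on the plate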
RPL19A-GFP yeast = RPL19A-GFP expression modulators in yeast, primary screen, cell-based, S. cerevisiae, multiplex flow cytometry, MLPCN; S. cerevisiae RPL19A-GFP strain, 3 h; hits give low values; percent response vs DMSO, % at 10 µM; actives 0.3% (n = 330,000); AID 2025, 2009;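 active = percent response vs DMSO below 50%; inconclusive = fewer than 70 events counted for the yeast strain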;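 note: median channel GFP fluorescence of the barcoded RPL19A-GFP strain; lower means less RPL19A-GFP as with rapamycin TOR inhibition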
MEP2 TOR yeast = modulators of MEP2-GFP levels in yeast, primary screen, S. cerevisiae, multiplex flow cytometry, MLPCN library; GFP response vs DMSO, % at 10 µM; actives 0.51% (n = 330,000); S. cerevisiae MEP2-GFP strain, 3 h; 100% = DMSO control level; AID 2016, 2009;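 active = GFP response versus DMSO above a set limit, roughly screen mean plus 3 SD, cut at about 180% in these data; inconclusive = fewer than 70 cells counted for a yeast strain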;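 note: median GFP fluorescence of the barcode-gated MEP2-GFP cells per well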
LAP4 TOR yeast = modulators of LAP4-GFP expression in yeast, primary screen, S. cerevisiae, multiplex flow cytometry, MLPCN library; 3 h; median GFP as percent of DMSO wells; GFP response vs DMSO, % at 10 µM; actives 0.34% (n = 320,000); AID 2023, 2009;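 active = GFP response vs DMSO above a set limit, about the screen mean plus 3 SD, cut at about 150% in these data; inconclusive = under 70 cell events counted for the yeast strain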
A number is an active result; - = inactive; ? = inconclusive; . = not tested or not shown; [ ] = another dose, or the depositor's remark.

SMILES	AGP1 TOR yeast	CIT2-GFP yeast	RPL19A-GFP yeast	MEP2 TOR yeast	LAP4 TOR yeast
COC(c1ccccc1)c1nc2ccccc2[nH]c1=O (stereo unspecified)	?	?	-	188.3[may fluoresce violet]	-
CN(C)C(CNC(=O)c1ccc(C(=O)c2ccccc2)cc1)c1ccccc1 (stereo unspecified)	?	?	41[may fluoresce violet]	252[may fluoresce violet]	-
O=C1CCCC(=O)N1c1ccc(O)cc1	-	-	-	-	-
Cc1cccc(N2C(=O)CC(Sc3ncn[nH]3)C2=O)c1 (stereo unspecified)	-	-	-	-	-
COc1ccc(NC(=O)CN(C)C(=O)CCCc2c[nH]c3ccccc23)cc1	-	-	-	-	-
COc1ccc(NC2=C(Cl)C(=O)N(c3ccccc3)C2=O)c(OC)c1	-	-	-	-	-
COc1ccccc1C(=O)N/N=C(\C)CC(=O)Nc1ccc(Cl)cn1	-	-	-	-	-
Cc1nc2ccccc2n1/N=C/c1ccc([N+](=O)[O-])o1	-	?	-	-	377[may fluoresce violet]
Cn1cccc1C(=O)C(=O)Nc1ccc(Cl)cc1	-	-	-	-	-
N#Cc1cc(Sc2ccccn2)c([N+](=O)[O-])cc1C#N	-	158.0	-	-	155.9
CCc1nnc(NC(=O)c2ccc(-c3cc(C(F)(F)F)ccc3Cl)o2)s1	-	?	-	180[may fluoresce violet]	-
CCCCCn1c(-c2ccco2)nc2nc3ccccc3nc21	-	?	-	209[may fluoresce violet]	-
COc1cc(/C=C/C(=O)OCC(=O)c2c(N)n(C)c(=O)n(C)c2=O)ccc1OCC#N	?	?	33.5[may fluoresce violet]	?	166.1[may fluoresce violet]
Cc1nnc(SCC(=O)N(C)C2CCS(=O)(=O)C2)n1Cc1ccccc1 (stereo unspecified)	?	?	26.6[may fluoresce violet]	269.1[may fluoresce violet]	-
CCCCCCOC(=O)C(C#N)c1nc2ccccc2nc1N1CCN(CC)CC1 (stereo unspecified)	.	?	46[may fluoresce violet]	523[may fluoresce violet]	-
CC(=O)Nc1ccc(NC(=O)CSc2nnnn2-c2ccc(F)cc2)cc1	-	?	-	194[may fluoresce violet]	-
Cc1cccc(C)c1OCC(=O)NCc1ccccc1	?	?	42[may fluoresce violet]	277[may fluoresce violet]	-
CCN1C(=O)[C@H]2[C@@H](c3ccc(C)cc3)N3C(=O)N(c4cccc(F)c4)C(=O)[C@@]3(C)[C@H]2C1=O	-	-	-	-	-
CCOC(=O)N1CCC(NC(=O)C(NS(=O)(=O)c2cccc3nsnc23)c2ccccc2)CC1 (stereo unspecified)	?	?	37.6[may fluoresce violet]	-	-
O=Cc1ccc(N2N=C(c3ccccc3)CC2c2ccccc2)cc1 (stereo unspecified)	?	?	-	208[may fluoresce violet]	-
COc1ccccc1N1C(=O)CC(c2ccccc2)CC1=O	-	-	-	-	-
COc1cc(S(=O)(=O)N2CCOCC2)ccc1NC(=O)c1cc2c(s1)CCC2	-	?	39[may fluoresce violet]	233[may fluoresce violet]	-
CCC(=O)N1CCCn2c1nc1ccccc12	-	-	-	-	-
CC1(OC(=O)c2ccco2)C(=O)C=C2C=C(c3ccc(C#N)cc3)OC=C2C1=O (stereo unspecified)	-	?	-	-	-
CCCc1cc(=O)oc2c3c(cc(OCC(=O)NCCCn4ccnc4)c12)OC(C)(C)CC3	-	-	-	-	-
SMILES	AGP1 TOR yeast	CIT2-GFP yeast	RPL19A-GFP yeast	MEP2 TOR yeast	LAP4 TOR yeast
Cc1ccc(C2(c3ccc(C)cc3)NC(=O)N(CC(=O)NCCCN3CCCC3=O)C2=O)cc1	-	-	-	-	-
Cc1noc(C)c1C(=O)Nc1ccc(F)cc1	-	-	-	-	-
CC(C)C(=O)Nc1ccccc1N1CCN(C(=O)c2ccccc2)CC1	-	-	-	-	-
COc1ccc(NC(=O)Cc2ccccc2)cn1	-	-	-	-	-
Cn1ncc([N+](=O)[O-])c1C(=O)Nc1ccccc1	-	-	-	-	-
COc1ccc(C(=O)NC2CCN(CC(=O)NCc3ccccc3F)CC2)cc1	-	-	-	-	-
CCOC(=O)Cc1csc(NC(=O)CSc2nnc(-c3ccc(C)cc3)o2)n1	-	-	-	205.7	163.3
C#CCOCCOCCOCCNc1nc(N2CCN(C(=O)CCCCCCCCCCNC(=O)Cn3cc(CCCCCN)nn3)CC2)nc(N2CCN(C(=O)CCCCCCCCCCNC(=O)[C@@H](CCC(=O)O)n3cc(CCCCCN)nn3)CC2)n1	-	-	-	-	-
CCC(=O)OC1(C)C(=O)C=C2C=C(c3ccc(C#N)cc3)OC=C2C1=O (stereo unspecified)	-	?	-	189[may fluoresce violet]	-
O=C(O)CCC(=O)N1CC=C(c2ccccc2)CC1	-	-	-	-	-
CC(C)(C)C(=O)/C=c1\s/c(=C\c2ccc(-c3ccc([N+](=O)[O-])cc3)o2)c(=O)n1CC(=O)NC(N)=O	-	152.3	-	-	-
COc1ccc(CCNC(=O)c2cccnc2)cc1OC	-	-	-	-	-
